From PubChem BioAssay
BCLXL inh = inhibitors of human Bcl-xL, primary screen, biochemical, fluorescence polarization, HTS; GST-Bcl-xL / FITC-Bim BH3 peptide fluorescence polarization; inhibition, % at 10.9 µM; 0.7% of 320,000 active; AID 2129, 2009; Bcl-2-like protein 1 (Homo sapiens), Q07817;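 active = inhibition above the mean of all tested compounds plus 3 SD, cutoff set per campaign, cut at about 30% in these data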;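 note: 0% = DMSO wells and 100% = unlabeled Bim-BH3 peptide competitor; inhibitors lower millipolarization by displacing the labeled peptide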
eLon inh = inhibitors of E. coli Lon protease, primary screen, biochemical, fluorescence polarization; purified E. coli Lon protease; inhibition, % at 7.94 µM; P0A9M0; 0.42% of 360,000 active; in the data active = inhibition above about 13%, passing the limit was not always enough;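 note: 0% = enzyme with probe and DMSO and 100% = no enzyme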
MEX-5 binding = MEX-5 zinc finger RNA-binding disruptors – biochemical, C. elegans, fluorescence polarization, MLPCN library, primary screen | Zinc finger protein mex-5 (Caenorhabditis elegans), Q9XUB2 | MEX-5/FITC-TCR2 RNA binding; hits give low values | activity score (negative = inhibition of binding), % at 10 µM | 0.38% of 300,000 active;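 active = inhibition past about -25% in most replicates, and total fluorescence under double the plate's negative control median, limit read from the data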;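 note: 0% = DMSO and -100% = 5 µM competing unlabeled TCR2 RNA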
MCL1 BIM primary = inhibitors of MCL1 binding to BIM-BH3, primary screen, biochemical, fluorescence polarization; GST-MCL1 / FITC-Bim-BH3 fluorescence polarization; inhibition, % at 10.9 µM; 0.68% of 320,000 active; AID 2057, 2009;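 active = inhibition above the mean inhibition of all tested compounds plus 3 SD, set per campaign, cut at about 40% in these data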;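 note: 0% = DMSO wells and 100% = unlabeled Bim-BH3 peptide control; higher means more loss of mP so more displacement of Bim peptide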
GLD-1 TGE inh = GLD-1/TGE RNA complex disruptors, primary screen, biochemical, fluorescence polarization. purified GLD-1 + fluorescein TGE RNA. 0.44% of 320,000 active. AID 2280, 2010. inhibition, % at 5.96 µM. Female germline-specific tumor suppressor gld-1 (Caenorhabditis elegans), Q17339;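 active = percent inhibition above a per-plate cutoff, the plate mean of test compounds plus 3 SD, cut at about 30% in these data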;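 note: 0% = DMSO wells with GLD-1 and probe and 100% = wells lacking GLD-1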
Target sequence (Q17339 whole entry, looked up): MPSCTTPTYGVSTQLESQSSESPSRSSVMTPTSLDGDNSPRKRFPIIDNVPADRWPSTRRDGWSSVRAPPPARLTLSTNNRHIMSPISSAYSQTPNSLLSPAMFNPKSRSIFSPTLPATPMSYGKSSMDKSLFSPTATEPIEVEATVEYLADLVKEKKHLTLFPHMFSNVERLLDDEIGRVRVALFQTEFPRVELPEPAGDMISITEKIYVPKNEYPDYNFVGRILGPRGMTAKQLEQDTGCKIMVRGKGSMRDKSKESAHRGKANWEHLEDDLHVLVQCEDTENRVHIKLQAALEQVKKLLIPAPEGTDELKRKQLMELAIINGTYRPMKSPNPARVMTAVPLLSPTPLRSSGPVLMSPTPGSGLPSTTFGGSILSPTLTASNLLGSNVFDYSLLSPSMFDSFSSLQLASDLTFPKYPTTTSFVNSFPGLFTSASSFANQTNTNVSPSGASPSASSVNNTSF
E coli Lon conf = E. coli Lon protease inhibitor retest, confirmation, biochemical, fluorescence polarization. shares compounds with eLon inh. purified E. coli Lon. inhibition, % at 7.94 µM. 31% of 1,400 active. AID 602230, 2012; in the data active = inhibition above about 16%;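 note: 0% = enzyme with probe and DMSO and 100% = no enzyme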
Numbers without * were called inactive; ? = inconclusive; . = not tested or not shown; + = active, no number. In the library only some 1.4% were active in any assay of this set; here they are far more common.

SMILES	BCLXL inh	eLon inh	MEX-5 binding	MCL1 BIM primary	GLD-1 TGE inh	E coli Lon conf
O=C1COc2ccc(C(=O)COC(=O)C3CCN(S(=O)(=O)c4cccs4)CC3)cc2N1	2	-6	-2	-6	7	.
CCOc1cc(N2CCOCC2)c(OCC)cc1NS(=O)(=O)c1ccc2c(c1)CC(=O)N2	.	0	.	.	.	.
Cc1cc(NCCCCCCCNc2cc(C)nc3cc([N+](=O)[O-])ccc23)c2ccc([N+](=O)[O-])cc2n1	.	8	.	.	.	.
COc1cc(NCCCC(C)N)c2ncccc2c1 (stereo unspecified)	.	44*	-26*	.	.	4
CC(=O)c1cc(NC(=O)c2cccc(C(F)(F)F)c2)c(=O)oc1C	8	-6	-1	5	-7	.
Cc1ccc(NC(=O)c2cc(S(=O)(=O)N3CCCCC3)ccc2N2CCOCC2)c(C)c1	.	-7	.	.	.	.
COc1ccc(CN2CCN(C(=O)C3CCC(CNS(=O)(=O)c4ccccc4)CC3)CC2)c(OC)c1OC (stereo unspecified)	4	143*	2	6	-1	-4
Cn1c(=O)c2cc(NC(=O)NCCc3cccs3)ccc2n1C/C=C/c1ccccc1	.	2	.	.	.	.
CCOC(=O)N1CCN(C(=O)C(=O)c2cn(CC(=O)N3CCCCCC3)c3ccccc23)CC1	4	20*	-8	6	8	2
CCCCn1c(SCC(=O)Nc2ccc3c(c2)CCC3)nc2ccccc2c1=O	4	-6	-1	0	1	.
CCn1cnc2cc(NCc3ccc(C)cc3)ccc21	6	117*	-3	10	-3	1
Cc1ccc(SCc2cc(=O)n3ccsc3n2)c(C)c1	3	.	1	9	6	.
CCc1nc2ccc(C(=O)N3CCN(C(=O)c4ccco4)CC3)cn2c1N(C)C(=O)c1cccc(OC)c1	.	-1	.	.	.	.
Cc1ccc(-c2nc3s/c(=C\c4ccco4)c(=O)n3n2)cc1	9	-12	-1	18	7	.
CCn1cnc2cc(NCc3ccc(Br)cc3)ccc21	9	.	0	16	-1	.
COC(=O)Nc1ccc(S(=O)(=O)Nc2ncccn2)cc1	1	27*	0	5	3	-78
CCC(=O)OC1(C)C(=O)C=C2C=C(c3ccc(C#N)cc3)OC=C2C1=O (stereo unspecified)	19	-8	-4	31	14	.
Cc1ccc(S(=O)(=O)N2C[C@]3(O)C[C@@H]4C(=O)N(c5ccccc5)C(=O)[C@@H]4C[C@]3(OC(=O)NCc3ccccc3)C2)cc1	.	-11	.	.	.	.
O=c1nc2ccccc2c(NS(=O)(=O)c2ccccc2)n1-c1ccccc1	2	61*	2	4	-1	6
COc1ccc(CCN2CCC(Nc3nc4ccccc4n3Cc3ccc(F)cc3)CC2)cc1	9	-5	-2	11	-4	.
COc1cc(/C=N/NC(=O)COc2ccc(-n3cnnn3)cc2)ccc1OCC(N)=O	2	22*	1	6	3	-3
CC(=O)N1c2ccccc2Oc2cc3ccccc3cc21	8	-4	.	0	4	.
Cc1cccc(N2N=C(C(=O)O)CCC2=O)c1	5	37*	0	1	-1	2
Cc1ccc(S(=O)(=O)NNC(=S)Nc2ccccc2)cc1	2	22*	-2	9	-3	-6
O=C(CSc1ccc2c(c1)OCCO2)N1CCN(c2ccccc2O)CC1	.	20*	.	.	.	-3
SMILES	BCLXL inh	eLon inh	MEX-5 binding	MCL1 BIM primary	GLD-1 TGE inh	E coli Lon conf
CC(C(=O)N1CCCc2c1c(=O)oc1ccc(O)cc21)N1CCc2ccccc2C1 (stereo unspecified)	5	16*	0	-3	-6	+
CN(C(=O)C(C)(C)C)[C@H]1C[C@H]2c3[nH]c4ccccc4c3CCN2C(=O)[C@H]1CO	.	14*	.	.	.	-11
Cc1cccn2c(=O)c(/C=C(\C#N)S(=O)(=O)c3ccccc3)c(N3CCN(C)CC3)nc12	12	9	-7	11	7	.
Cc1ccccc1NC(=S)NCc1ccc2[nH]c3c(c2c1)CCCC3	6	-1	3	10	7	.
Cc1ccc(N(CC(=O)N2CCCC2)S(C)(=O)=O)c(C)c1	0	36*	6	5	4	7
CCOCCCNC(=O)C(NC(=O)c1ccccc1O)c1ccc(Cl)cc1 (stereo unspecified)	2	18*	1	-3	0	-19
O=C(C[C@H]1C/C=C\CC[C@H](Cc2ccc(F)cc2)C(=O)OC[C@H]2CCCN2C1=O)N[C@@H](CO)Cc1ccccc1	.	40*	.	.	2	5
CC(=O)c1ccc(S(=O)(=O)Nc2c(C)nn(C)c2C)cc1	.	-6	.	.	.	.
CCCc1cc(=O)oc2c(CN3CCCC3)c(O)c(Cl)cc12	3	22*	-1	0	2	-13
CCCCC(=O)Nc1ccc(Cl)cn1	4	-3	0	4	6	.
NNC(=O)CSc1ncc(-c2ccccc2)[nH]1	-1	15*	1	5	-5	-4
CC(=O)Nc1cccc(NC(=O)Cc2cccs2)c1	9	-3	-3	6	7	.
COc1ccc(N=Cc2cc(Cc3ccccc3Cl)cc([N+](=O)[O-])c2O)cc1OC	-12	-10	-2	-18	6	.
COC(=O)N1CCCC(c2cc(C(=O)Nc3ccccc3Cl)no2)C1 (stereo unspecified)	.	52*	.	.	.	1
O=C(Nc1nc(-c2ccco2)c(-c2ccco2)s1)c1c(F)cccc1Cl	6	-30	.	15	12	.
CSCCC(NC(=O)COc1ccccc1)C(=O)N1CCN(c2ccccc2O)CC1 (stereo unspecified)	3	71*	-3	-4	7	-7
CCn1c(CCC(=O)N(C)CC(=O)Nc2cccc(F)c2)nc2cc(S(=O)(=O)N(C)C)ccc21	-19	15*	0	-19	3	5
COc1ccc(NC(=O)[C@H](C)NS(=O)(=O)c2ccc(NC(C)=O)cc2)cc1Cl	.	-11	.	.	.	.
COc1ccc(C(=O)N=S2CCN(C(=O)c3ccc(Cl)cc3)CC2)cc1	-3	103*	-2	-8	-1	12
Cc1ccccc1-n1c(=O)cc(NCc2ccc3c(c2)OCO3)[nH]c1=O	4	5	0	5	0	.
COC(=O)c1c(C(=O)OC)c2n(c1C)Cc1ccccc1C2	12	123*	?	15	13	-36
Cn1cnc(S(=O)(=O)Nc2ccccc2N2CCOCC2)c1	-1	5	0	1	2	.
CCOC(=O)C(=O)N(C)c1c(CC)nc2c(OCc3ccccc3)cccn12	.	-9	.	.	.	.
CCCCn1c(N)c(N(CCC(C)C)C(=O)C2=COCCO2)c(=O)[nH]c1=O	16	36*	-11	20	12	5
CC(C)COC(=O)N(C)C[C@H]1OCc2cnnn2CCCC(=O)N([C@H](C)CO)C[C@H]1C	.	-1	.	.	.	.
COCCn1nnnc1CN(Cc1ccco1)Cc1cc2cc3c(cc2[nH]c1=O)OCO3	-5	23*	1	-3	-9	6
